Most compounds without a hit are left out; they make up all but 9.4% or so of the library.
SMN2 splice enh – SMN2 splice variant enhancement. Potency, µM (doses to about 46.1 µM), actives largely listed as activators. HEK293 SMN2-luciferase splicing reporter, luminescence, 30-36 h. 210,000 compounds, 2.8% hits. AID 1458; further: nearly all actives have a fitted effect of over 55% in size
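HEK293 cells carry an SMN2 […]–luciferase reporter in which exon 7 inclusion puts luciferase in frame. Cells were plated 10-12 h before compound addition, then incubated 30-36 h at 37C. ONE-Glo luminescence was read; sodium butyrate at 4.5 mM final served as control.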
ELG1 repair inh – inhibitors of ELG1-dependent DNA repair in HEK293T cells. HEK293T ELG1-luciferase reporter, luminescence, 16 h; DNA damage induced by 5-fluorouridine. Potency, µM (series often up to 46.1 µM), most hits filed as inhibitors. 330,000 compounds, 2.3% hits. AID 504467; further: nearly all actives have a fitted effect of over 55% in size
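HEK293T cells expressing luciferase-tagged ELG1 (2,000/well) received 5-Fluorouridine plus compound or DMSO for 16 hr at 37 °C. Luciferase was read by ONE-Glo luminescence after 30 min at room temperature.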
ELG1 genotox – induces genotoxicity in HEK293T cells with luciferase-tagged ELG1; HEK293T ELG1-luciferase reporter, luminescence, 16 h; Potency, µM (doses to about 46 µM), actives largely listed as activators; 330,000 compounds, 1.3% hits; AID 504466; further: nearly all actives have a fitted effect of over 60% in size
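Screening used a luciferase reporter fused to human ELG1 in HEK293T cells. Luminescence was read on a CCD plate imager after 16 hr exposure and 30 min ONE-Glo incubation.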
NPC1 prom act – activates the NPC1 promoter; Potency, µM (titrated, usually from 9.22 µM), hits mostly activators; 320,000 compounds, 2.4% hits; Huh7 NPC1 promoter luciferase reporter, 24 h; AID 485313; further: nearly all actives have a fitted effect of over 60% in size
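Luciferase expression driven by the NPC1 promoter was measured in stably transfected Huh7 cells after a 24 h compound incubation, using a luciferase reagent and a luminescence read.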
FLuc modulator – inhibits or activates purified firefly luciferase, miR-21 counter-screen | P08659 | AID 588342 | purified FLuc, Km substrates, luminescence inhibition | Potency, µM (highest dose often 57.5 µM), actives largely listed as inhibitors | 360,000 compounds, 6.9% hits; further: nearly all actives have a fitted effect of over 55% in size
Target sequence (P08659 whole entry, looked up): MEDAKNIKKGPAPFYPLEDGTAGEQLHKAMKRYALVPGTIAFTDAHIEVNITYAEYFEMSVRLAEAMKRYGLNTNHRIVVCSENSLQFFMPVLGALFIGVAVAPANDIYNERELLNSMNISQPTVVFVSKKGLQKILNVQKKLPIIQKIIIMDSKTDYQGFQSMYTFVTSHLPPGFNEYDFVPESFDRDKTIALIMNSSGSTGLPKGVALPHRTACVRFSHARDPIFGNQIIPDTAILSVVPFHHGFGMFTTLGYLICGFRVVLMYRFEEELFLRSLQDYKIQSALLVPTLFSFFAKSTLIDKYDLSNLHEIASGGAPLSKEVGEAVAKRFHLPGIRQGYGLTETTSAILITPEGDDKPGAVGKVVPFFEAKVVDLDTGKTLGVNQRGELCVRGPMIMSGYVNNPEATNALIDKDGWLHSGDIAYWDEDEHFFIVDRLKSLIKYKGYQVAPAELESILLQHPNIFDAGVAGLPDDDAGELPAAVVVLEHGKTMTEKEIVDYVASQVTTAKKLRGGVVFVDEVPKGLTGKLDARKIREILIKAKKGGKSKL
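Purified P. pyralis luciferase (10nM final) with 10uM D-luciferin and 10uM ATP (Km levels) in 50mM Tris acetate pH 7.5, 10mM Mg acetate, 0.01% Tween-20, 0.05% BSA; qHTS 6-point titration, ~60 µM downward; luminescence read.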
Rab9 promoter act – activators of Rab9 promoter; Huh7 Rab9 promoter-luciferase reporter, luminescence, 24 h; Potency, µM (doses to about 9.22 µM), usual class: activators; 320,000 compounds, 2.8% hits; AID 485297; further: nearly all actives have a fitted effect of over 60% in size
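Rab9 promoter-driven luciferase in stably transfected Huh7 cells; 1500 cells/well rested 2 h, exposed to compound in DMSO for 24 h at 37 °C, 5% CO2. Luminescence read 10 min after adding luciferase reagent at ambient temperature.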
A number is an active result; . = inactive; ? = inconclusive; / = no result shown; [ ] = remark or other dose. The call rests on the fitted dose curve; in most records, active means well fitted curve in the direction sought with a large enough effect; inconclusive means small, poorly fitted or top-dose-only effect, or another doubt; inactive means no such curve, though single readings can be large; an effect the other way counts as inactive or inconclusive.

SMILES | SMN2 splice enh | ELG1 repair inh | ELG1 genotox | NPC1 prom act | FLuc modulator | Rab9 promoter act
Cc1cc(C(=O)CSc2nnnn2-c2ccccc2)c(C)n1CC1CCCO1 (stereo unspecified) | 13µM | ? | ? | 2.5µM | 2.7µM | 1.6µM
CCOC(=O)C(CC(=O)c1ccccc1)CC(=O)c1ccccc1 | / | ? | . | ? | 13µM | .
Cc1ccsc1C(=O)Nc1nccs1 | / | ? | . | ? | ? | ?
NC(N)=NC(=S)Nc1ccc(Cl)cc1 | / | ? | . | ? | ? | ?
COc1cc(-c2nnc(SCC(=O)c3ccc(C)cc3)o2)cc(OC)c1OC | . | ? | . | . | . | .
N#CCCn1cc(/C=N/O)c(-c2ccc(F)cc2)n1 | . | . | . | . | . | .
CC(=O)c1cccc(NC(=O)c2ccc(N(Cc3ccccc3C)S(C)(=O)=O)cc2)c1 | . | 26µM | . | . | . | .
COc1cccc(NC(=O)CSc2nc3ccccc3nc2N2CCOCC2)c1 | 4µM | . | . | . | . | .
COC(=O)c1ccc(N2C(=O)CC(SCCN)C2=O)cc1 (stereo unspecified) | 11µM | ? | 12µM | ? | ? | ?
Cn1nc(CC(=O)Nc2cccc3ncccc23)c2ccccc2c1=O | / | 7.3µM | . | . | . | .
COc1ccc(/C=C2\CC/C(=C\c3ccc(OC)cc3OC)C2=O)c(OC)c1 | . | . | ? | . | ? | .
O=C(c1ccc(Cn2cc([N+](=O)[O-])cn2)o1)N1CCCCCC1 | / | . | . | . | . | .
O=C(Cc1cccc2ccccc12)Nc1ccccc1C(=O)O | ? | ? | ? | . | 27µM | .
Cc1c2c(nc3ccccc13)CCC(C(C)(C)C)C2 (stereo unspecified) | ? | ? | . | . | 12µM | .
Cc1ccc(CNC(=O)c2sc3nc(C)cc(C)c3c2-n2cccc2)cc1 | / | / | / | / | . | /
CN1CCN(CC(=O)N2N=C(c3cccs3)CC2c2ccco2)CC1 (stereo unspecified) | ? | . | . | . | . | .
COc1ccccc1-c1noc(CCC(=O)Nc2cc(C(F)(F)F)ccc2Cl)n1 | . | . | . | . | 19µM | .
Cc1ccc(NC(=S)NNC(=O)c2nn(C)c(C)c2Cl)cc1 | ? | ? | . | ? | . | 3.2µM
O=C(Cn1c(CSc2ccccc2)nc2ccccc21)Nc1ccccc1 | . | . | . | . | . | .
CN1CCN(C(=O)CCCN2C(=O)/C(=C/c3ccccc3)SC2=S)CC1 | / | . | . | . | . | .
Cn1c(=O)c2c(nc(NCCCO)n2C/C=C/c2ccccc2)n(C)c1=O | . | 11.6µM | . | . | . | .
COc1ccc(-c2nc3c4ccccc4[nH]c(=O)n3n2)cc1 | . | / | / | / | 8.5µM | /
CCOc1ccc(OCC)c(NS(=O)(=O)c2cc(-c3cc(C)no3)ccc2C)c1 | / | / | / | / | . | /
CCc1ccc(OCC(=O)Nc2ccc(S(=O)(=O)N3CCCC3)cc2)c(Br)c1 | . | . | . | . | . | .
COc1cccc(C(=O)NNC(=O)C(=O)Nc2ccc(C)cc2)c1 | / | . | . | . | . | .
SMILES | SMN2 splice enh | ELG1 repair inh | ELG1 genotox | NPC1 prom act | FLuc modulator | Rab9 promoter act
C[C@@H]1Cc2c(O)c(O)cc(O)c2C(=O)O1 | / | . | . | . | . | .
COc1ccc(NC(=S)NC(=O)CC(C)C)c(OC)c1 | . | . | . | . | 13.5µM | .
CC(C)C[C@@H](CC(=O)N[C@@H](CCC(=O)O)CC(=O)O)NC(=O)[C@@H]1CCCC[C@H]1NC(=O)C[C@H](CCCN)NC(=O)C[C@H](Cc1c[nH]c2ccccc12)NC(=O)[C@@H]1CCCC[C@H]1N | . | / | / | / | / | /
CCN(CC)c1ccc(/C=N\NC(N)=O)cc1 | . | ? | . | . | ? | .
COc1cccc(-c2noc(-c3cc4ccccc4oc3=O)n2)c1OC | / | / | / | / | 2.69µM | /
C/C=C\C=C/C(=O)Nc1cccc(C2=NOC3(C2)C[C@@H](C(N)=O)N(C(=O)C2(C)CC2)C3)c1 (stereo partly specified) | / | ? | . | . | 15.1µM | .
COc1ccc(CN2CCN(C(=O)c3cccc4ccccc34)CC2)cc1OC | / | 12µM | . | . | . | .
CCOCCCNC(=O)c1c(NC(=O)c2cc(=O)c3ccccc3o2)sc2c1CCC2 | . | / | / | / | . | /
O=C(CSC1=Nc2ccccc2N=C(c2ccc(F)cc2)C1)NCc1ccccc1 | / | / | / | / | . | /
O=C(NCC1CCCO1)c1ccc2c3n(nc2c1)-c1ccccc1CO3 (stereo unspecified) | / | ? | ? | 1µM | 4.8µM | 1.1µM
CC(=O)NCCc1nc2cc(NC(=O)c3cccs3)ccc2n1C | / | ? | . | ? | ? | 4.5µM
CC(C)(C)n1ncc2c(=O)n(CC(=O)NCc3ccc(F)cc3)cnc21 | 8.9µM | ? | 4.1µM | 0.5µM | 4.3µM | 0.35µM
CCCCNC(=O)c1ccccc1NC(=O)c1ccc2c(c1)OCO2 | . | ? | . | . | 19µM | .
COc1cc(-c2cc(C(=O)O)c3cc4c(cc3n2)OCCO4)cc(OC)c1OC | . | . | . | . | . | .
C=CC(=O)NC(C)(C)CCN1CCOCC1 | / | ? | . | . | . | .
CCOc1cc(C(N)=O)cc(OCC)c1OCC | . | . | . | . | . | .
CCC(=O)NC(=S)Nc1ccc(-c2nc3ccccc3s2)cc1 | 5µM | ? | ? | 0.45µM | 0.76µM | 1.6µM
Clc1ccccc1OCCn1nnc2ccccc21 | / | ? | ? | 3.2µM | ? | ?
O=C(/C=C/c1cccs1)Nc1cccc(NC(=O)/C=C/c2cccs2)n1 | 7.1µM | 16µM | . | ? | 1.9µM | ?
Cc1cccc2cc(CN(Cc3ccco3)C(=O)NC3CCCCC3)c(=O)[nH]c12 | . | 7.3µM | . | . | . | .
O=[N+]([O-])c1ccccc1OCCCn1cnc2ccccc21 | 11µM | ? | ? | 2.8µM | 5.4µM | 2µM
CN(C)CCCNc1oc(/C=C/c2ccc(F)cc2)nc1C#N | . | / | / | / | . | /
COc1ccc(CCNC(=O)c2ccc3c(c2)N(Cc2ccccc2C)C(=O)c2ccccc2S3)cc1OC | / | / | / | / | . | /
CCC(CC)NC(=O)/C=C/c1ccccc1Cl | ? | ? | . | . | ? | .
Cc1c2cnn(CC(=O)NCCc3ccccc3)c(=O)c2c(C)n1Cc1ccccc1 | . | / | / | / | . | /
SMILES | SMN2 splice enh | ELG1 repair inh | ELG1 genotox | NPC1 prom act | FLuc modulator | Rab9 promoter act
C/C(=N/S(=O)(=O)c1ccc(Cl)c(Cl)c1)OCC(C)(C)C | .[9.22 µM] | / | / | / | / | /
Cc1ccc2oc(-c3cc(NC(=O)c4ccc5c(c4)OCCO5)cc(C)c3O)nc2c1 | . | / | / | / | ? | /
Cc1ccc(C)c(NC(=O)CCc2ccc(C)o2)c1 | / | . | . | . | . | .
CCOc1ccc(-n2nc3ccc(NC(=O)COc4ccc(OC)cc4)cc3n2)cc1 | . | / | / | / | . | /
Cn1c(/C=C/c2ccc(Cl)cc2)nc2ccccc2c1=O | / | ? | ? | 3.98µM | 3.79µM | 2.82µM
C=C(C)CN=c1scc(C)n1/N=C/c1ccco1 | . | . | . | . | . | .
CCCCOc1ccc(-c2nnc(-c3ccncc3)o2)cc1 | / | ? | ? | ? | 12µM | 3.98µM
Cc1ccc(C(=O)NC(=S)Nc2cccc(-c3nc4ccccc4s3)c2)cc1 | . | ? | ? | . | 12µM | .

Screens: PubChem BioAssay, National Center for Advancing Translational Sciences (NCATS)
